PPC-1+TRAIL kill – PPC-1 cancer cell killing with TRAIL present | PPC-1 cells + TRAIL, ATPLite viability luminescence | cell killing (% activity), % at 4 µM or 5 µM | 220,000 tested, 0.41% active;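 active means cell killing above 50% in the first pass at 4 µM, then a duplicate retest at 5 µM averaging 50% or more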
C8 TRAIL sens – sensitizes caspase-8 expressing cells to TRAIL; NB7+C8 cells + TRAIL, ATPlite viability luminescence; inhibition (viability loss, TRAIL sensitization), % at 10 µM; 360,000 tested, 1% active; AID 624354;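 active means compounds causing at least 50% loss of cell viability in the single-dose screen, relative to plate controls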
SENP8 block-1 – inhibitors of human SENP8 protease; Q96LD8; recombinant SENP8, Nedd8 substrate fluorescence; inhibition, % at 20 µM; 360,000 tested, 0.64% active; AID 602440; in the data active means inhibition mostly above about 40%, no sharp cut-off; inactive means mostly below about 27%
SENP6 inh – SENP6 protease inhibition; 330,000 tested, 1.8% active; Recombinant SENP6 catalytic domain, aminoluciferin luminescence; inhibition, % at 10 µM; Q9GZR1;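 active means inhibition above about 50% at the single tested dose, limit read from the data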
Target sequence (Q9GZR1 628-1112 limits assumed): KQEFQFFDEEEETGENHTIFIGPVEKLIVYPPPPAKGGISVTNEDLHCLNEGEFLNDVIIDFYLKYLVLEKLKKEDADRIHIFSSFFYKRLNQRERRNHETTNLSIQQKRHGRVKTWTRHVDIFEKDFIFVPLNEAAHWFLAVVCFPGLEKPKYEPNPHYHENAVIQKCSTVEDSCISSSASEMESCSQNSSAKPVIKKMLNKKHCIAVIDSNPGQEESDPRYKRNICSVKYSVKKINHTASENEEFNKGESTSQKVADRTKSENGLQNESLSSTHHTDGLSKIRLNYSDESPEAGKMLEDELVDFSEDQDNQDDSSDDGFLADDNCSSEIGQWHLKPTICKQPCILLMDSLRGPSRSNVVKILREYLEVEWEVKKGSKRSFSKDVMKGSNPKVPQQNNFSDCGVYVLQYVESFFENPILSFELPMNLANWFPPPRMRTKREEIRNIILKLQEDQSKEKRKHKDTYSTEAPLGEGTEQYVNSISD
SENP8 block-2 – SENP8 protease inhibition | Q96LD8 | purified SENP8, Z-RLRGG-aminoluciferin cleavage, luminescence | inhibition, % at 10 µM | 330,000 tested, 1.2% active | AID 2540; in the data active means inhibition above about 50%
SENP7 block – blocks the human protease SENP7; Q9BQF6; recombinant SENP7, Z-RLRGG-aminoluciferin luminescence, 40 min; inhibition, % at 5 µM; 330,000 tested, 1.5% active; AID 434973;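 active means inhibition above about 50% at the single test dose, limit read from the data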
SENP8 conf – confirmation of human SENP8 protease inhibitors | 1,400 tested, 15% active | shares compounds with SENP8 block-1 | purified SENP8, Nedd8-AMC/pro-Nedd8 cleavage fluorescence, 30 min | inhibition, % at 25 µM; in the data active means inhibition mostly above about 39%, no sharp cut-off; inactive means mostly below about 34%
Numbers stand for hits; . = inactive; / = no result given. An excerpt weighted towards active compounds, which were near 3% of everything screened.

SMILES	PPC-1+TRAIL kill	C8 TRAIL sens	SENP8 block-1	SENP6 inh	SENP8 block-2	SENP7 block	SENP8 conf
Nc1cccc(C(=O)Nc2ccc3nc(-c4cccnc4)[nH]c3c2)c1	.	.	.	.	.	.	/
CN1CCc2nc(SCC(=O)Nc3ccc(OC(F)(F)F)cc3)c(C#N)c(-c3cccs3)c2C1	.	.	44.8	.	.	.	.
C[C@H](CO)N1C[C@H](C)[C@H](CN(C)C(=O)Nc2cccc(C(F)(F)F)c2)OCc2cnnn2CCCC1=O	/	.	.	/	/	/	/
O=C(CCS(=O)(=O)Cc1ccccc1F)N1CCc2ccccc2C1	.	.	66.9	.	.	.	75.3
COc1cc(C2(c3ccc(O)c(OC)c3)C(=O)Nc3c(C)cc(Br)cc32)ccc1O	/	.	40.4	.	.	.	.
COc1ccc(CNc2cccc3[nH]c(C(F)(F)F)nc23)cc1OC	/	.	.	.	.	.	/
CC1CCC(NC(=O)CCS(=O)(=O)c2ccc3c(c2)oc(=O)n3C)CC1 (stereo unspecified)	/	.	.	.	.	.	/
Cc1[nH][nH]c(=O)c1C(c1ccc(-c2cccc(Cl)c2)o1)c1c(C)[nH][nH]c1=O	.	.	78.6	.	.	.	85.2
COc1ccc(N2CCN(C(=O)CCc3nnc4ccc(N5CCOCC5)nn34)CC2)cc1	/	.	.	.	.	.	/
O=[N+]([O-])c1ccc(Cl)cc1NCc1cccnc1	/	.	50.9	.	.	.	.
CC(C)(C)c1ccc(C(=O)Nc2ccc([N+](=O)[O-])cn2)cc1	.	.	.	.	.	.	/
Cc1[nH][nH]c(=O)c1C(c1ccc(-c2cccc(C(=O)O)c2)o1)c1c(C)[nH][nH]c1=O	.	.	51.9	.	.	.	69.5
CCOC(=O)N1N=C(c2ccc(OC)cc2)CC1(O)C(F)(F)F (stereo unspecified)	.	.	.	.	.	.	/
COc1ccc(OCCN2C(=O)c3ccccc3C2=O)cc1	.	.	.	.	.	.	/
Cc1[nH][nH]c(=O)c1C(c1ccc(-c2ccccc2C(=O)O)o1)c1c(C)[nH][nH]c1=O	.	.	49.4	/	/	/	37.8
O=C(CN1CCN(C(=O)N2CCOCC2)CC1)Nc1ccc(Br)cc1	.	.	40.9	.	.	.	.
O=C1CC(c2ccc(O)c(O)c2)Oc2cc(O)cc(O)c21 (stereo unspecified)	.	.	.	.	.	.	/
CCc1cc([N+](=O)[O-])cc(CC)c1N	.	.	45.2	.	.	.	.
c1coc(-c2nnc(-c3ccco3)nn2)c1	/	.	86.7	72.9	54.9	.	69.6
CSc1ccc(-c2ccco2)nn1	.	.	.	.	.	.	/
CCCC(=O)N1CCC1(C)C(=O)Nc1cc(OC)c(OC)c(OC)c1 (stereo unspecified)	/	.	.	/	/	/	/
O=C1c2ccc3c4c(ccc(c24)C(=O)N1c1cccc(O)c1)CC3	.	.	.	.	.	.	/
O=C(/C=C/c1ccc2c(c1)OCO2)c1ccc(O)cc1O	/	.	40.0	/	/	/	.
COc1ccc(C(=O)N/C(=C\c2cccc3ccccc23)C(=O)N2CCN(C)CC2)cc1	/	.	.	.	.	.	/
O=C(O)c1cc(C2CC2)nn1-c1ccccc1	.	.	.	.	.	.	/
SMILES	PPC-1+TRAIL kill	C8 TRAIL sens	SENP8 block-1	SENP6 inh	SENP8 block-2	SENP7 block	SENP8 conf
COc1cc(C(c2c(C)[nH][nH]c2=O)c2c(C)[nH][nH]c2=O)ccc1OS(=O)(=O)c1ccccc1	.	.	41.8	.	.	.	.
Cc1cc(C)c2c(c1)/C(=N/Nc1ccc(S(N)(=O)=O)cc1[N+](=O)[O-])CCC2	.	.	53	.	.	.	.
CCNC(=O)COc1ccc(-c2ccccc2)cc1	.	.	.	.	.	.	/
CCOc1ccccc1NC(=O)CCNC(=O)N1CC(=O)Nc2ccccc21	/	.	.	/	/	/	/
N#CC(C#N)=c1ccc2c(c1)N1C3=C(CCCC3)CC3CCCCC31N=2 (stereo unspecified)	.	.	42.8	.	.	.	.
COCCCN(C(=O)c1cc(C)oc1C)c1c(N)n(CC(C)C)c(=O)[nH]c1=O	/	.	.	.	.	.	/
CC(=O)c1cccc(NC(=O)N2CCCC2C(=O)Nc2cccc(C)c2)c1 (stereo unspecified)	.	.	42.0	.	.	.	.
O=[N+]([O-])c1ccc(NN=Cc2ccc3c(c2)OCO3)nc1	/	.	.	/	/	/	/
O=C(Nc1ccc(Cl)cc1)c1ccc(CN2CCc3ccccc3C2)cc1	/	.	47.2	.	.	.	.
CCOc1ccc(/C=N/Nc2cc(N3CCOCC3)nc(C)n2)c(O)c1	/	.	.	.	.	.	/
Cc1cc(NC(=O)C2CCCCC2)nc2c1c(=O)oc1ccccc12	.	.	.	.	.	.	/
Cc1nc(-c2ccc(O)c(O)c2)cs1	.	.	.	.	.	.	/
CC(=O)Nc1ccc(S(=O)(=O)NC(C)C(=O)OCC(=O)Nc2ccc(F)cc2Cl)cc1 (stereo unspecified)	/	.	.	/	/	/	/
CCCCn1c(N)c(N(CC(C)C)C(=O)CSc2nn(-c3ccc(F)cc3)c(=S)s2)c(=O)[nH]c1=O	/	.	.	/	/	/	/
Cc1ccccc1C(=O)Nc1ccc(-c2nnc(SC(C)C(=O)O)n2C)cc1 (stereo unspecified)	.	.	41.0	.	.	.	.
O=[N+]([O-])c1ccc(C=NN2CCOCC2)s1	/	.	47.8	/	/	/	49.8
COc1ccc(NS(=O)(=O)NC(=O)c2c(C)n(C)c3ccccc23)cc1	/	.	39.1	.	.	.	.
Cc1cc(NS(=O)(=O)c2ccc3c(c2)OCCO3)no1	.	.	41.8	.	.	.	.
COc1ccc(OC)c(S(=O)(=O)N(C)CC(=O)N2CCc3ccccc3C2)c1	.	.	58.3	.	.	.	70.8
COc1ccc(Cc2nnc(SCC(=O)N3CCc4ccccc4C3)o2)cc1	.	.	39	.	.	.	76
Nc1ccccc1O	/	.	58.3	.	.	.	.
Cc1ccc(-n2cnc(N)c2C(=O)c2cccc([N+](=O)[O-])c2)cc1	.	.	54.8	.	.	.	.
C=CCNS(=O)(=O)c1cc2c3c(c1)CCN3C(=O)CC2	/	.	.	.	.	.	/
Cc1ccc(CN2CC(C(=O)O)CC2=O)cc1 (stereo unspecified)	.	.	40.5	.	.	.	.
N/C(=N\OC(=O)N1CCOCC1)c1ccc(Cl)cc1	.	.	.	.	.	.	/
Cc1cccc(NS(=O)(=O)c2cc(C(=O)OCC(=O)Nc3cc(C)on3)ccc2C)c1	.	.	41.2	.	.	.	.
CCOCCCNC(=O)C1CCCN(S(=O)(=O)CC)C1 (stereo unspecified)	.	.	45.5	.	.	.	.
CCOc1ccc(NC(=O)CN2CCN(CC(=O)Nc3ccc4c(c3)OCCO4)CC2)cc1	.	.	.	.	.	.	/
